Experimental data: PubChem BioAssay (NCI)
About 83,000 compounds went through this panel and 20% of them were active in at least one assay; those are over-represented in the sample as a whole.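 Treatment: one concentration, 48 hours, 96-well format. Scoring: percent growth, with anything below 10 considered active.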 The source made the active and inactive calls.

Assays:
Assay in all cases: NCI-60 one-dose screen, 48 h (100 = growth as untreated, 0 = no growth, -100 = all killed)
Conditions in all cases: 10 µM unless noted
EKVX NSCLC = tested on: EKVX NSCLC
SN12C renal = tested on: SN12C renal
UO-31 renal = tested on: UO-31 renal
TK-10 renal = tested on: TK-10 renal
CAKI-1 renal = tested on: CAKI-1 renal
CCRF-CEM leukemia = tested on: CCRF-CEM leukemia
MOLT-4 leukemia = tested on: MOLT-4 leukemia
SR leukemia = tested on: SR leukemia
RPMI-8226 leukemia = tested on: RPMI-8226 leukemia
OVCAR-8 ovarian = tested on: OVCAR-8 ovarian
OVCAR-5 ovarian = tested on: OVCAR-5 ovarian
OVCAR-4 ovarian = tested on: OVCAR-4 ovarian
SK-OV-3 ovarian = tested on: SK-OV-3 ovarian
IGROV1 ovarian = tested on: IGROV1 ovarian
HS 578T breast = tested on: HS 578T breast
NCI/ADR-RES ovarian = tested on: NCI/ADR-RES ovarian
T-47D breast = tested on: T-47D breast
ACHN renal = tested on: ACHN renal
A498 renal = tested on: A498 renal
OVCAR-3 ovarian = tested on: OVCAR-3 ovarian

Measured: growth

O=C(Oc1ccc2ccc(=O)oc2c1)c1ccc(Cl)cc1
inactive: EKVX NSCLC 99.2% | SN12C renal 98.7% | UO-31 renal 86.7% | TK-10 renal 125% | CAKI-1 renal 98.5% | CCRF-CEM leukemia 103% | MOLT-4 leukemia 106% | SR leukemia 96.6% | RPMI-8226 leukemia 109% | OVCAR-8 ovarian 105% | OVCAR-5 ovarian 110% | OVCAR-4 ovarian 119% | SK-OV-3 ovarian 109% | IGROV1 ovarian 104% | HS 578T breast 103% | NCI/ADR-RES ovarian 101% | T-47D breast 105%

COc1ccc(N/N=C/c2c(-c3ccc(S(C)(=O)=O)cc3)nc3ccccn23)cc1
inactive: EKVX NSCLC 69.2% | SN12C renal 49.8% | UO-31 renal 30.2% | TK-10 renal 57.3% | ACHN renal 32.2% | A498 renal 35.6% | CCRF-CEM leukemia 32% | MOLT-4 leukemia 18.6% | SR leukemia 57.1% | RPMI-8226 leukemia 32.2% | OVCAR-8 ovarian 49.1% | OVCAR-5 ovarian 67.4% | OVCAR-4 ovarian 42.1% | SK-OV-3 ovarian 62.2% | IGROV1 ovarian 51.9% | HS 578T breast 62.4% | NCI/ADR-RES ovarian 34% | T-47D breast 26.2%

N#Cc1ccc(/C=N/NC(=O)c2[nH]c3ccc(Br)cc3c2-c2ccccc2)s1
inactive: EKVX NSCLC 25% | SN12C renal 42.1% | UO-31 renal 36% | TK-10 renal 102% | CAKI-1 renal 18.3% | OVCAR-5 ovarian 54.5% | OVCAR-4 ovarian 54.6% | SK-OV-3 ovarian 22.6% | IGROV1 ovarian 17.3% | HS 578T breast 23.3% | T-47D breast 58.8%
active: CCRF-CEM leukemia 9.74% | MOLT-4 leukemia 4.12% | SR leukemia 7.7% | RPMI-8226 leukemia -7.36% | OVCAR-8 ovarian 2.33% | NCI/ADR-RES ovarian 9.75%

C/C(=N\NC(N)=O)c1c(O)sc(=O)[nH]c1=O
inactive: EKVX NSCLC 95.8% | SN12C renal 97.1% | UO-31 renal 87.1% | TK-10 renal 110% | ACHN renal 101% | CCRF-CEM leukemia 100% | MOLT-4 leukemia 109% | SR leukemia 114% | RPMI-8226 leukemia 102% | OVCAR-8 ovarian 99.9% | OVCAR-5 ovarian 102% | OVCAR-4 ovarian 105% | SK-OV-3 ovarian 115% | IGROV1 ovarian 99.7% | OVCAR-3 ovarian 114% | HS 578T breast 91.4% | NCI/ADR-RES ovarian 105% | T-47D breast 105%

O=C(CSc1nccc(=O)[nH]1)Nc1ccc(-c2nc3ccccc3[nH]2)cc1
inactive: EKVX NSCLC 111% | SN12C renal 103% | UO-31 renal 108% | TK-10 renal 116% | CAKI-1 renal 112% | A498 renal 116% | CCRF-CEM leukemia 101% | MOLT-4 leukemia 111% | SR leukemia 117% | RPMI-8226 leukemia 109% | OVCAR-8 ovarian 103% | OVCAR-5 ovarian 109% | OVCAR-4 ovarian 112% | IGROV1 ovarian 102% | OVCAR-3 ovarian 123% | HS 578T breast 119% | NCI/ADR-RES ovarian 111% | T-47D breast 106%

COc1cc(-c2nc3ccc(-c4nnc(SCC(=O)Nc5ccc(C(=O)/C=C/c6ccc(Cl)cc6)cc5)o4)cc3[nH]2)cc(OC)c1OC
inactive: EKVX NSCLC 99.5% | SN12C renal 90.4% | UO-31 renal 84% | TK-10 renal 120% | CAKI-1 renal 97.2% | A498 renal 83.2% | CCRF-CEM leukemia 81.6% | MOLT-4 leukemia 79.5% | SR leukemia 60.4% | RPMI-8226 leukemia 57.2% | OVCAR-8 ovarian 92.5% | OVCAR-5 ovarian 99.2% | OVCAR-4 ovarian 100% | SK-OV-3 ovarian 121% | IGROV1 ovarian 81.6% | OVCAR-3 ovarian 97.9% | HS 578T breast 87.9% | NCI/ADR-RES ovarian 106% | T-47D breast 80.4%

COc1cc2cc(Oc3ccc(NC(=O)c4cccc(C(F)(F)F)c4)cc3)c(C)nc2cc1OCCN1CCCCC1
active: CCRF-CEM leukemia 6.44% | MOLT-4 leukemia 1.53% | SR leukemia -40.6% | RPMI-8226 leukemia -10.4% | T-47D breast -25.8%
inactive: EKVX NSCLC 93.2% | SN12C renal 76.2% | UO-31 renal 69.3% | TK-10 renal 143% | CAKI-1 renal 57.4% | A498 renal 78.6% | OVCAR-8 ovarian 62.6% | OVCAR-5 ovarian 98.7% | OVCAR-4 ovarian 68.1% | SK-OV-3 ovarian 101% | IGROV1 ovarian 81.5% | HS 578T breast 70% | NCI/ADR-RES ovarian 75.4%

CCN1C(=S)N(CC)C2C1NN=C1SC(c3ccccc3)=CC(=O)N12 (stereo unspecified)
inactive: EKVX NSCLC 106% | SN12C renal 110% | UO-31 renal 113% | TK-10 renal 103% | ACHN renal 103% | A498 renal 118% | CCRF-CEM leukemia 97.5% | MOLT-4 leukemia 97.7% | SR leukemia 52.1% | RPMI-8226 leukemia 107% | OVCAR-8 ovarian 99.4% | OVCAR-5 ovarian 107% | OVCAR-4 ovarian 115% | SK-OV-3 ovarian 110% | IGROV1 ovarian 109% | HS 578T breast 114% | NCI/ADR-RES ovarian 99.6% | T-47D breast 108%

O=c1/c(=C\c2ccc(-c3ccccc3)o2)sc2nc(-c3ccccc3)nn12
inactive: EKVX NSCLC 99.9% | SN12C renal 97.3% | UO-31 renal 89% | TK-10 renal 95.1% | CAKI-1 renal 96.4% | A498 renal 84.3% | CCRF-CEM leukemia 101% | MOLT-4 leukemia 108% | SR leukemia 102% | OVCAR-8 ovarian 105% | OVCAR-5 ovarian 104% | OVCAR-4 ovarian 107% | SK-OV-3 ovarian 105% | IGROV1 ovarian 103% | HS 578T breast 95.4% | NCI/ADR-RES ovarian 101% | T-47D breast 92.9%

N#Cc1c(-c2ccc(Cl)cc2)nc2c(-c3ccccc3)c(Nc3ccccc3)nn2c1N
active: OVCAR-4 ovarian -7.41%
inactive: EKVX NSCLC 60.6% | SN12C renal 77.5% | UO-31 renal 34.8% | TK-10 renal 139% | CCRF-CEM leukemia 67.9% | MOLT-4 leukemia 61% | SR leukemia 36.9% | RPMI-8226 leukemia 54.1% | OVCAR-8 ovarian 48.6% | OVCAR-5 ovarian 67.4% | SK-OV-3 ovarian 42.7% | IGROV1 ovarian 56.4% | HS 578T breast 37.3% | NCI/ADR-RES ovarian 38.9% | T-47D breast 52.9%
